In the supplement of paper PMC10646978:
± gives the standard deviation.

Legend:
Settings in all cases: modulator concentration 10 µM
[1] = test system: RAW-Dual (murine macrophage reporter line); assay: NF-kB reporter (SEAP) activity fold change vs agonist alone; higher = enhanced NF-kB activity
Summary of the method: (§1)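 Compound reached 10 μM final in each well by pin transfer, onto RAW-Dual murine macrophage reporter cells seeded at 50 000 per well in 384-well plates. After 1 hour at 37 °C, the cells were stimulated overnight with a PRR agonist. SEAP in the supernatant was read with QUANTI-Blue at 620 nm absorbance for NF-κB, and Lucia luciferase was read with QUANTI-Luc luminescence for IRF. Each signal was turned into fold change against the mean agonist-only control on the same plate, and two replicate plates were averaged with propagated errors.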

[2] = test system: RAW-Dual (murine macrophage reporter line); assay: IRF reporter (Lucia luciferase) activity fold change vs agonist alone; higher = enhanced IRF activity
Summary of the method: as §1

[3] = test system: RAW-Dual (murine macrophage reporter line); assay: viability score (confluency relative to resting cells, overnight) (fraction); higher = more viable, active = viable (0.7 or more)
Summary of the method: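 Confluency was the readout: RAW-Dual macrophages were imaged with IncuCyte after an overnight exposure to compound at 10 μM final. IncuCyte software produced two masks over all imaged wells. The viability score expresses confluency against resting cells, and both masks had to exceed 70% of resting cells for a compound to meet the cutoff.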

[4] = agonist: CpG ODN 1826 0.5 ug/mL

SMILES | NF-kB reporter [1, 4] | NF-kB reporter ([1]; agonist: LPS 0.1 ug/mL) | NF-kB reporter ([1]; agonist: MPLA […]) | IRF reporter ([2]; agonist: 3'3'-cGAMP 10 ug/mL) | IRF reporter ([2]; agonist: LPS 0.1 ug/mL) | IRF reporter ([2]; agonist: MPLA […]) | viability score [3]
O=C(c1ccccc1)c1cc([N+](=O)[O-])ccc1N1CCOCC1 | 2.4 ± 0.19 | 1.15 ± 0.069 | 1.88 ± 0.13 | 0.297 ± 0.03 | 1.65 ± 0.12 | 1.48 ± 0.32 | 0.739 (active)
CCOC(=O)C1=C(C)NC(C)=C(C(=O)OC)C1c1ccc([N+](=O)[O-])cc1 (stereo unspecified) | 0.97 ± 0.24 | 1.01 ± 0.12 | 1.13 ± 0.23 | 1.16 ± 0.049 | 1.01 ± 0.21 | 1.09 ± 0.21 | 0.985 (active)
Cc1ccc(N2C(=O)C(Cl)=C(Nc3cccc(C)c3C)C2=O)cc1Cl | 0.739 ± 0.062 | 0.897 ± 0.064 | 1.28 ± 0.053 | 0.549 ± 0.063 | 0.954 ± 0.039 | 1.63 ± 0.21 | 0.995 (active)
CCCCc1nc(Cl)c(CO)n1Cc1ccc(-c2ccccc2-c2nnn[nH]2)cc1 [Prestw-1433] | 1.2 ± 0.29 | 1.08 ± 0.054 | 1.02 ± 0.065 | 0.944 ± 0.034 | 1.29 ± 0.14 | 1.32 ± 0.19 | 1 (active)
CC1(C)CC(=O)C2=C(C1)OC(N)=C(C#N)C21C(=O)Nc2ccc(Br)cc21 (stereo unspecified) | 0.954 ± 0.077 | 1.05 ± 0.08 | 0.955 ± 0.057 | 0.967 ± 0.032 | 1.18 ± 0.1 | 1.03 ± 0.096 | 1.01 (active)
Brc1ccc2ncnc(Nc3ccccc3)c2c1 | 1.03 ± 0.12 | 1.25 ± 0.097 | 1.04 ± 0.029 | 0.357 ± 0.021 | 0.629 ± 0.039 | 0.731 ± 0.08 | 1 (active)
COc1cccc(CC(=O)N2CCC(Oc3ccc4ccccc4n3)C2)c1 (stereo unspecified) | 0.762 ± 0.04 | 1.18 ± 0.14 | 1 ± 0.077 | 0.938 ± 0.056 | 1.18 ± 0.14 | 1.24 ± 0.25 | 1 (active)
C#Cc1cccc(Nc2ncnc3cc(OC)c(OCCCCCCC(=O)NO)cc23)c1 | 1.12 ± 0.058 | 1.45 ± 0.11 | 2.44 ± 0.12 | 0.563 ± 0.034 | 0.43 ± 0.029 | 0.581 ± 0.068 | 0.973 (active)
Oc1ccc(Cl)cc1-c1nc2ccccc2s1 | 1.01 ± 0.084 | 0.944 ± 0.087 | 0.967 ± 0.091 | 1.09 ± 0.035 | 1.29 ± 0.16 | 1.58 ± 0.23 | 1.02 (active)
CCC1(O)C(=O)OCc2c1cc1n(c2=O)Cc2cc3cc(O)ccc3nc2-1 (stereo unspecified) | 2.02 ± 0.62 | 1.28 ± 0.11 | 2.19 ± 0.4 | 2.67 ± 0.16 | 2.12 ± 0.24 | 1.89 ± 0.32 | 0.851 (active)
O=C(C=Cc1ccc(-c2cccc(Cl)c2)o1)c1ccc(Cl)cc1 | 0.755 ± 0.085 | 0.746 ± 0.038 | 0.857 ± 0.079 | 0.446 ± 0.031 | 0.896 ± 0.058 | 0.724 ± 0.14 | 0.957 (active)
C=C1CCC2C(C)(CO)C(O)CCC2(C)C1CC=C1C(=O)OCC1O (stereo unspecified) | 0.462 ± 0.11 | 0.496 ± 0.025 | 0.755 ± 0.11 | 0.188 ± 0.0064 | 2.13 ± 0.35 | 1.51 ± 0.18 | 0.839 (active)
O=C(C1=C(O)C(=O)N(c2nccs2)C1c1ccccc1)c1cc2ccccc2o1 (stereo unspecified) | 0.928 ± 0.054 | 1.57 ± 0.12 | 0.97 ± 0.062 | 0.664 ± 0.026 | 0.967 ± 0.19 | 0.885 ± 0.082 | 0.997 (active)
